Holding throughout (experiment): NCI-60 one-dose screen, 48 h (100 = growth as untreated, 0 = no growth, -100 = all killed)
Details in all cases: 10 µM unless noted

Assay [1] relates to SR leukemia.
Assay [2] relates to RPMI-8226 leukemia.
The subject of assay [3] is OVCAR-8 ovarian.
Assay [4] relates to OVCAR-5 ovarian.
In assay [5] the test system is OVCAR-4 ovarian.
The test system of assay [6] is SK-OV-3 ovarian.
Assay [7] deals with IGROV1 ovarian.
The subject of assay [8] is OVCAR-3 ovarian.
Assay [9] deals with HS 578T breast.
In assay [10] the test system is NCI/ADR-RES ovarian.
Assay [11] relates to T-47D breast.
The test system of assay [12] is BT-549 breast.
In assay [13] the test system is MDA-MB-435 melanoma.
The subject of assay [14] is SW-620 colon.
The subject of assay [15] is MCF7 breast.
For assay [16], the system named is HCT-116 colon.
The subject of assay [17] is HCC-2998 colon.
Assay [18] deals with KM12 colon.
Assay [19] relates to MDA-MB-468 breast.

Structures are written as SMILES. About 83,000 compounds went through this panel and 20% of them were active in at least one assay; those are over-represented in the sample as a whole.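 Compound tested at a single concentration for 48 hours in 96-well plates; a percent growth value below 10 was scored as active.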 Unmarked numbers belong to inactive results. Active and inactive are the calls of the source.

Consider `Cc1ccc(NC(=O)[C@]23CCC(C)(C)CC2C2=CCC4[C@@]5(C)C[C@@H](O)[C@H](O)[C@@](C)(CO)C5CC[C@@]4(C)[C@]2(C)CC3)cc1` (stereo partly drawn), for which the growth in assay [1] was -11.8% (active); in assay [2], -29.1% (active); in assay [3], 44.9%; in assay [4] it was 6.37% (active); in assay [5], 38.7%; in assay [6] it was 28.4%. Moreover, the growth was 54.3% in [7]; 41.2% in assay [8]; 32.4% in assay [9]; 31.4% in assay [10]; 10.4% in assay [11]; 0.29% (active) in assay [12]. Moreover, the growth in assay [13] is 26.2%; in assay [14], 40.1%; in assay [15], 4.26% (active); in assay [16], 6.55% (active); in assay [17], -6.83% (active); in assay [18], -22.3% (active). In addition, in assay [19], the growth is 0.813% (active).
As for `CCN(CC)c1ccc(/C=N/Nc2nc(-c3ccc(Br)cc3)cs2)c(O)c1`, the growth in [1] is 3.58% (active); in [2] it was 38.4%; in assay [3] it was 81.6%; in assay [4], 91.5%; in assay [5] it was 70.2%; in assay [6] it was 103%. The growth is 78.8% in [7]; 61.3% in assay [8]; 102% in assay [9]; 95.3% in [10]; 80.9% in [11]; 37.4% in assay [12]. The growth in assay [13] was 64.5%; in [14], 10.5%; in assay [15], 18.7%; in [16] it was 18.3%; in assay [17], 100%; in assay [18], 86.3%. In addition, in [19], the growth was 69%.
`Cc1cccc(NC(=O)[C@]23CCC(C)(C)CC2C2=CCC4[C@@]5(C)C[C@@H](O)[C@H](O)[C@@](C)(CO)C5CC[C@@]4(C)[C@]2(C)CC3)c1` (stereo partly drawn): the growth in [1] is -26% (active); in assay [2], 2.61% (active); in assay [3] it was 39.3%; in [4], -28.9% (active); in [5] it was 23.5%; in assay [6] it was 36.9%. Besides, the growth in assay [7] is 35.6%; in [8] it was 41.3%; in assay [9], 31%; in assay [10], 7.61% (active); in [11] it was 13.5%; in [12], 8.83% (active). In addition, the growth in assay [13] was 25.5%; in [14], 33.2%; in assay [15] it was -6.63% (active); in assay [16] it was 1.25% (active); in assay [17], -64% (active); in assay [18], 3.56% (active). For the same molecule, the growth in [19] was -8.73% (active).
As to `COc1cc(C2CC(c3cc(OC)c(OC)c(OC)c3)=NN2c2ccccc2)ccc1OCc1ccc(C)cc1` (stereo not drawn), the growth in [1] is 105%; in assay [2] it was 102%; in assay [3], 98%; in assay [4], 105%; in assay [5], 89.2%; in assay [6], 101%. The growth in assay [7] was 94.2%; in [8], 101%; in assay [9], 94.5%; in assay [10], 101%; in assay [11] it was 79.9%; in assay [12], 103%. Further, the growth in assay [13] is 97%; in assay [14], 94.3%; in [15] it was 81.3%; in [16], 80.6%; in assay [17] it was 110%; in assay [18], 96.9%. Also, in [19], the growth is 92.2%.
With `O=C1/C(=C/C2=Cc3ccccc3OC2)SC(=S)N1c1ccccc1F`, the growth is 91% in [1]; 85.7% in [2]; 110% in [3]; 108% in assay [4]; 107% in assay [5]; 95.3% in assay [6]. Besides, the growth in assay [7] is 103%; in assay [8] it was 109%; in assay [9], 105%; in assay [10], 109%; in assay [11], 95%; in assay [12], 77.8%. Moreover, the growth in assay [13] was 108%; in assay [14], 112%; in assay [15], 78.4%; in [16], 96.4%; in [17], 109%; in assay [18], 102%. The growth in [19] is 99%.
With `COc1cc2oc(-c3cccc(NC(=O)[C@H](CC(N)=O)NC(=O)OC(C)(C)C)c3)cc(=O)c2c(OC)c1OC`, the growth was 58.4% in [1]; 69.3% in [2]; 73.3% in assay [3]; 95.5% in [4]; 94.6% in [5]; 140% in assay [6]. Moreover, the growth in assay [7] is 96.9%; in [8], 105%; in assay [9], 83.1%; in assay [10], 102%; in [11], 65.7%; in assay [12], 82.6%. The growth is 97.2% in [13]; 94.5% in [14]; 71.8% in assay [15]; 89.3% in assay [16]; 100% in assay [17]; 87.1% in assay [18]. Further, the growth in assay [19] is 82.7%.
For the molecule `C#CCOc1cc(N(CC)CC)ccc1C(C(=O)NC(C)(C)C)N(C(=O)C1CCc2cc(F)ccc2O1)c1ccc(Br)cc1` (stereo not drawn), the growth is 54% in assay [1]; 44.7% in assay [2]; 89.3% in [3]; 87.1% in [4]; 82.3% in assay [5]; 95.3% in assay [6]. Further, the growth in assay [7] was 80.2%; in assay [8], 107%; in assay [9], 88.3%; in [10], 89.4%; in [11] it was 71.3%; in assay [12], 75%. In addition, the growth is 69.9% in assay [13]; 77.9% in assay [14]; 52.8% in [15]; 35.6% in assay [16]; 100% in assay [17]; 60.4% in assay [18]. In addition, the growth in assay [19] was 61.2%.

For the origin of these results see PubChem BioAssay (NCI).
